In ChEMBL document CHEMBL1961873, “Compounds: GSK PKIS; Assays: Nanosyn kinase panel” (2012):

Columns and labels:
[1] = biological target: Death-associated protein kinase 1 (Homo sapiens) (UniProt P53355); conditions: at 1 µM;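 note: each value is a mean inhibition figure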
[2] = biological target: T1, Serine/threonine-protein kinase DCLK2 (Homo sapiens) (UniProt Q8N568); conditions: at 0.1 µM
T1 sequence (whole entry): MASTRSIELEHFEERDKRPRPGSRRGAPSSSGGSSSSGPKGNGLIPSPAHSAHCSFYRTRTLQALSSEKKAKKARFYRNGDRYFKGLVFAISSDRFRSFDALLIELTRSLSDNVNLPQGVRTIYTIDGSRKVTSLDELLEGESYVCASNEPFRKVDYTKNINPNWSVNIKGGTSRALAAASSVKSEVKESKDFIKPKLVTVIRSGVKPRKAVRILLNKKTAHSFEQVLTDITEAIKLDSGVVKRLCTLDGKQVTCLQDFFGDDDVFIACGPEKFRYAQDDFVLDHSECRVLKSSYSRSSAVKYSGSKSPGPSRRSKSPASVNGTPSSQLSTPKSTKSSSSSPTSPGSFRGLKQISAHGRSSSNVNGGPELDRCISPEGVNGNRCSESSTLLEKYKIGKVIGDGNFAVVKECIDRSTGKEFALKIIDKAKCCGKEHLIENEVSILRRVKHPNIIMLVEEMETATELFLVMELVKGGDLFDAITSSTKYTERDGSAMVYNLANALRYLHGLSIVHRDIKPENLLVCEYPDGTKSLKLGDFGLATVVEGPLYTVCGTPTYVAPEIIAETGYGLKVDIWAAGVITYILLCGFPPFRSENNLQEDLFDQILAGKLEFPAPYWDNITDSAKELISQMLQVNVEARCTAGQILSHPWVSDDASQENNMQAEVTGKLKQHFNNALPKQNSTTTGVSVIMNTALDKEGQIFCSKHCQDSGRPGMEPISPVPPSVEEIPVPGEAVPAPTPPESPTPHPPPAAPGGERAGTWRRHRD

[3] = biological target: T1, Serine/threonine-protein kinase DCLK2 (Homo sapiens); conditions: at 1 µM
[4] = biological target: MAP kinase-activated protein kinase 2 (Homo sapiens) (UniProt P49137); conditions: at 0.1 µM
Chain of MAP kinase-activated protein kinase 2 (Homo sapiens) (P49137 whole entry, looked up): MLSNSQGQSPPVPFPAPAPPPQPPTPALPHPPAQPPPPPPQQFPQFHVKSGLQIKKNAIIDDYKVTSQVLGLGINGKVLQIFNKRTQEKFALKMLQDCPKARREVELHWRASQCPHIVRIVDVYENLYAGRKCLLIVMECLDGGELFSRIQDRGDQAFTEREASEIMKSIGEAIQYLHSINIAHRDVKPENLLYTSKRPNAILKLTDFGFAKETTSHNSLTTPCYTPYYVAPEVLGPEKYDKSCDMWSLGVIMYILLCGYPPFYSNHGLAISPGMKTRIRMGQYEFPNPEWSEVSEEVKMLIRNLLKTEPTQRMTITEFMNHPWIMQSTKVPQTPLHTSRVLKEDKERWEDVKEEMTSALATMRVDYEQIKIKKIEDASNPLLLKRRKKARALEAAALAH

[5] = biological target: MAP kinase-activated protein kinase 2 (Homo sapiens) (UniProt P49137); conditions: at 1 µM
[6] = biological target: MAP kinase-activated protein kinase 3 (Homo sapiens) (UniProt Q16644); conditions: at 0.1 µM
Chain of MAP kinase-activated protein kinase 3 (Homo sapiens) (Q16644 whole entry, looked up): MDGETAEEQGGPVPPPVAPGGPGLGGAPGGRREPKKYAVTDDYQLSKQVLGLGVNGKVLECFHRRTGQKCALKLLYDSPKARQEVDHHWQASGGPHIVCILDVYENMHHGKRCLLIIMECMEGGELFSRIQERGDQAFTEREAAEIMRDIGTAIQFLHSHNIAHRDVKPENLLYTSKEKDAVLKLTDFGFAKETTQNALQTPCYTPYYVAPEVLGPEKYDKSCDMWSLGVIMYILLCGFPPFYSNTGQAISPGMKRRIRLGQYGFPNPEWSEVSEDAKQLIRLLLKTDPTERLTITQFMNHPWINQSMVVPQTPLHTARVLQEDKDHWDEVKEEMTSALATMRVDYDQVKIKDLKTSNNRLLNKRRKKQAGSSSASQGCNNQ

[7] = biological target: MAP kinase-activated protein kinase 3 (Homo sapiens) (UniProt Q16644); conditions: at 1 µM
[8] = biological target: Serine/threonine-protein kinase MARK1 (Homo sapiens) (UniProt Q9P0L2); conditions: at 0.1 µM
Chain of Serine/threonine-protein kinase MARK1 (Homo sapiens) (Q9P0L2 whole entry, looked up): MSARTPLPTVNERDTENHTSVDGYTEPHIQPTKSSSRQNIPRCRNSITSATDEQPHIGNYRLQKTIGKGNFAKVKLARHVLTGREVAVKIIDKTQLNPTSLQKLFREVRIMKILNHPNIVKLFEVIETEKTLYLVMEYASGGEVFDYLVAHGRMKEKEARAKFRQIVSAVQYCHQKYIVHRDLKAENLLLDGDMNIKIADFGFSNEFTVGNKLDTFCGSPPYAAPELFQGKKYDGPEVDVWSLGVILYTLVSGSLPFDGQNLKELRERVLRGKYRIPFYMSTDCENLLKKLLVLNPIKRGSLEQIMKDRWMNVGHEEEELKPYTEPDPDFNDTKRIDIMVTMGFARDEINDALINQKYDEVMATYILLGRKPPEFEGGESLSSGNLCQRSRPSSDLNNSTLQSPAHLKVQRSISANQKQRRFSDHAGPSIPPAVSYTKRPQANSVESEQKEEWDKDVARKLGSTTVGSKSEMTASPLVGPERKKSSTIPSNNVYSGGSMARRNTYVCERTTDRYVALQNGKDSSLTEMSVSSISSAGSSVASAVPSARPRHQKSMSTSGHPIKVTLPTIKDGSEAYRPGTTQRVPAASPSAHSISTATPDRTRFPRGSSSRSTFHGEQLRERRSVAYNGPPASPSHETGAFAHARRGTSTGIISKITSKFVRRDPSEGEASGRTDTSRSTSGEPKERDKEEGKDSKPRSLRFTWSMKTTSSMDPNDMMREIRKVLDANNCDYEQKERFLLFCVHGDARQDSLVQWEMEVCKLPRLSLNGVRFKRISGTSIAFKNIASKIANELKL

[9] = biological target: Serine/threonine-protein kinase MARK1 (Homo sapiens) (UniProt Q9P0L2); conditions: at 1 µM
[10] = biological target: MAP/microtubule affinity-regulating kinase 3 (Homo sapiens) (UniProt P27448); conditions: at 0.1 µM;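 note: mean percent inhibition of MARK3 kinase activity, measured within the GSK PKIS screening panel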
Chain of MAP/microtubule affinity-regulating kinase 3 (Homo sapiens) (P27448 whole entry, looked up): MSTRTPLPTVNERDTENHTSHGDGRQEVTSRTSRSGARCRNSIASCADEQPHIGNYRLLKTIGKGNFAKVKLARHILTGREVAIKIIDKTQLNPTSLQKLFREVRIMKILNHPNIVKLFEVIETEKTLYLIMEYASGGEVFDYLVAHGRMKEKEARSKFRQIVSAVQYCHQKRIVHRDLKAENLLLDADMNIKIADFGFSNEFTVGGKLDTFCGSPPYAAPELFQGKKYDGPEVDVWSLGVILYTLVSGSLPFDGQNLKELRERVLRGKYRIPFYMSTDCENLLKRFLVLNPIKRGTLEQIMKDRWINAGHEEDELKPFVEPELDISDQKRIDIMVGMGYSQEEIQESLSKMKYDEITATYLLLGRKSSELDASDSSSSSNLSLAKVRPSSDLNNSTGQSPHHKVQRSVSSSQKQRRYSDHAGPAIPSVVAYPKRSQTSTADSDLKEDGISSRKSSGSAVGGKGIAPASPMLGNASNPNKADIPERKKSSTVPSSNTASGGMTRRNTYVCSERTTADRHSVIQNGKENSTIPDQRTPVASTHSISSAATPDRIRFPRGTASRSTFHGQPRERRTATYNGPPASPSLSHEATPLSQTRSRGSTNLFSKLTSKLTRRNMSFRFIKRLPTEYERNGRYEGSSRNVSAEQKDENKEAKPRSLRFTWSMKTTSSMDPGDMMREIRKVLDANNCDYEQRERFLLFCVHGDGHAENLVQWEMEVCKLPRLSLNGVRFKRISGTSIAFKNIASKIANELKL

Chain of Death-associated protein kinase 1 (Homo sapiens) (P53355 whole entry, looked up): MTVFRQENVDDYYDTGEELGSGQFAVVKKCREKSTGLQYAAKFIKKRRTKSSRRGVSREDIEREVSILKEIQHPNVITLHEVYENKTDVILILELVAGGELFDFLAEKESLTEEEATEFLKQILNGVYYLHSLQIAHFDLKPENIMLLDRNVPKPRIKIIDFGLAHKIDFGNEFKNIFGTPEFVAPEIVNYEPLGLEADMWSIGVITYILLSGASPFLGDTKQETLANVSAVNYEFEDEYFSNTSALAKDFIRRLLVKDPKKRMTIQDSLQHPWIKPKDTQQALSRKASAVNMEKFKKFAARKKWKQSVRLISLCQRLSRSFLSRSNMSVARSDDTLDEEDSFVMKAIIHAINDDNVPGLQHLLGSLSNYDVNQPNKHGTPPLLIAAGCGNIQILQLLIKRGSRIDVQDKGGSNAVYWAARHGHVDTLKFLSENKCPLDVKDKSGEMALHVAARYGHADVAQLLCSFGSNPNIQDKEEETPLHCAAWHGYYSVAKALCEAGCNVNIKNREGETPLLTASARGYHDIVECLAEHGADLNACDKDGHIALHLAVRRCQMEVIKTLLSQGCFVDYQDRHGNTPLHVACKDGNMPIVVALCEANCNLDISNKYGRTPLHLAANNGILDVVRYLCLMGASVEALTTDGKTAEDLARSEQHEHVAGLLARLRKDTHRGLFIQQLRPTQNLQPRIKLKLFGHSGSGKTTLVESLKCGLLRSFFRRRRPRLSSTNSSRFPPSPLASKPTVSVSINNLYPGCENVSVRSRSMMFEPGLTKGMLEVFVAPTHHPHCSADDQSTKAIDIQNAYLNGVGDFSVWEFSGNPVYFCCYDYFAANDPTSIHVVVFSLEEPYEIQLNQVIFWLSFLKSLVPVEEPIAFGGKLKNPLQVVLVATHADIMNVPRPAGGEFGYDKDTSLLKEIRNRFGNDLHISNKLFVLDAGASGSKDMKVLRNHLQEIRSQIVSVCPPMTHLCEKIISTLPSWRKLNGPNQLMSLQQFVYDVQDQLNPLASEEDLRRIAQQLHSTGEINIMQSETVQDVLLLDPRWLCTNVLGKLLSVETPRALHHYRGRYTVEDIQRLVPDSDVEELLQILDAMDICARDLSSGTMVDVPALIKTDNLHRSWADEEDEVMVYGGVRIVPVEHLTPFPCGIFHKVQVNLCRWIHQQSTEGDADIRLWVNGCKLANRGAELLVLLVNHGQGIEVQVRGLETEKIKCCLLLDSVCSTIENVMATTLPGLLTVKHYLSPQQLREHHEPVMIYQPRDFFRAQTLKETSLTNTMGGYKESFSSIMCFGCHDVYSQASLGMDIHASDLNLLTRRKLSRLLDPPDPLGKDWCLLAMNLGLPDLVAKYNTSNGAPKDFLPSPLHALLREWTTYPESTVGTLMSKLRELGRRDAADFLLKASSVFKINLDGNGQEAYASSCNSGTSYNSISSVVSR

Row | Structure (SMILES) | inhibition [1] | inhibition [2] | inhibition [3] | inhibition [4] | inhibition [5] | inhibition [6] | inhibition [7] | inhibition [8] | inhibition [9] | inhibition [10]
1 | Fc1ccc(-c2ncn(C3CCNCC3)c2-c2ccnc(Oc3ccc4c(c3)OCO4)n2)cc1 | -4.62% | 2.01% | 2.26% | 0% | -0.67% | 29.6% | 31.2% | 2.98% | 5.01% | 3.59%
2 | c1ccc(Oc2ccc(Nc3ncc(-c4ccccc4)o3)cc2)cc1 | 0.04% | 0.28% | -1.82% | 0.81% | 0.09% | 1.72% | 1.73% | 1.66% | 0.44% | -0.01%
3 | C/C(Nc1ccc(S(N)(=O)=O)cc1)=C1/C(=O)Nc2ccccc21 | 1.66% | 4.83% | 2.32% | -0.92% | -0.57% | -0.79% | -0.11% | 4.3% | 32.8% | 2.37%
4 | C#Cc1cccc(Nc2ncnc3ccc(OCCCCNCCS(C)(=O)=O)cc23)c1 | 2.74% | -0.45% | -4.44% | 2.15% | 1.98% | 4.84% | 4.44% | 5.11% | 8.02% | 5.17%
5 | CN(C)c1ccc2c(c1)/C(=C/Nc1ccc(S(N)(=O)=O)cc1)C(=O)N2 | 1.27% | 1.9% | 5.58% | 0.97% | 1.33% | 0.95% | -0.05% | 6.96% | 36.4% | 6.41%
6 | COc1cc2ncn(-c3cc(OCCc4ccccc4)c(C(N)=O)s3)c2cc1OC | 1.51% | 0.43% | 0.05% | 0.61% | 1.03% | 2.1% | 4.28% | 3.11% | 3.45% | 3.88%
7 | CS(=O)(=O)CCNCc1ccc(-c2ccc3ncnc(Nc4ccc(OCc5ccccc5)c(Br)c4)c3c2)o1 | 2.27% | -2.49% | -1.71% | 1.3% | 0.14% | 3.07% | 2.03% | 1.99% | 1.61% | 3.89%
8 | NC(=O)c1ccc(Oc2nccc(-c3c(-c4ccc(F)cc4)ncn3C3CCNCC3)n2)cc1 | -3.98% | 0.57% | 1.94% | 0.01% | 1.79% | 17.6% | 30.8% | 2.78% | 4.16% | 3.42%
9 | C[C@@H](Oc1cc(-n2cnc3ccc(OC4CCN(C)CC4)cc32)sc1C(N)=O)c1ccccc1Cl | 1.99% | -3.12% | -1.54% | 1.32% | 2.41% | 3.38% | 3.91% | 3.46% | 8.24% | 4.33%
10 | COc1ccc2cc(-c3c(-c4ccncc4)nc(-c4ccc([S+](C)[O-])cc4C)n3C)ccc2c1 (stereo not given) | -9.4% | -1.12% | 5.6% | -3.43% | -3.96% | -6.68% | -5.38% | -1.01% | -1.81% | 0.61%
11 | CN(C)CCOc1ccc(-c2cc(-c3ccc4c(c3)CCC4=NO)c(-c3ccncc3)o2)cc1 | -1.18% | -2.52% | -1.37% | -1.35% | -1.61% | -1.27% | -1.84% | -2.08% | 1.81% | -5.74%
12 | Fc1ccc(-c2ncn(CCCN3CCOCC3)c2-c2ccncc2)cc1 | 2.3% | -1.56% | 5.36% | -0.27% | -0.32% | 3.13% | 14.5% | 0.51% | 0.81% | 2.21%
13 | NS(=O)(=O)c1ccc(N/N=C2\C(=O)Nc3ccc(C(=O)NCCCn4ccnc4)cc32)cc1 | 14.2% | 1.59% | 2.86% | 4.69% | 5.55% | 9.93% | 10.6% | 5.69% | 22.3% | 1.88%
14 | Fc1ccc(-c2nc3n(c2-c2ccncc2)CCS3)cc1 | 2.21% | -0.75% | -3.53% | 0.87% | 0.79% | 8.6% | 19.8% | 4.51% | 4.67% | 3.87%
15 | NC(=O)Cc1ccccc1Oc1nccc(-c2c(-c3ccc(F)cc3)ncn2C2CCNCC2)n1 | 4.92% | 0.97% | 0.45% | 0.74% | 0.89% | 13.4% | 28.7% | 2.13% | 4.3% | 9.03%
16 | NCc1ccc(-n2c(-c3nonc3N)nc3cnccc32)cc1 | 9.98% | -0.49% | 2.47% | 1.78% | 1.8% | 4.33% | 4.65% | 6.36% | 23.2% | 5.76%
17 | COc1cc(N2CCN(C(C)C)CC2)ccc1Nc1nc(Nc2ccc(F)cc2C(=O)NC[C@@H](O)CO)c2cc[nH]c2n1 | 46.8% | 2.24% | -4.14% | 1.77% | 2.39% | 4.35% | 4.3% | 3.88% | 7.69% | 1.03%

Row | Structure (SMILES) | inhibition [1] | inhibition [2] | inhibition [3] | inhibition [4] | inhibition [5] | inhibition [6] | inhibition [7] | inhibition [8] | inhibition [9] | inhibition [10]
18 | Cc1ccc(NC(=O)c2ccoc2)cc1-c1ccc(C(=O)NCC2CC2)cc1 | 4.7% | -0.46% | -0.45% | 0.09% | -0.32% | 20% | 30.9% | 0.5% | 1.39% | 1.61%
19 | Clc1ccc(CNc2nccc(-c3cnn4ncccc34)n2)cc1 | 11.8% | -0.21% | -0.19% | 3.88% | 3.81% | 7.41% | 7.89% | 1.55% | 1.16% | 0.99%
20 | COc1cc2ncn(-c3cc(OCc4ccccc4C(F)(F)F)c(C(C)=O)s3)c2cc1OC | 1.98% | -1.1% | 1.3% | 1.03% | 0.77% | 3.07% | 2.6% | 4.34% | 2.61% | 0.67%
21 | COc1cc2ncn(-c3cc(OCc4cccs4)c(C(N)=O)s3)c2cc1OC | -2.56% | -9.99% | -0.46% | 0.78% | 1.78% | 1.75% | 2.97% | 2.63% | 15.8% | 3.86%
22 | CCS(=O)(=O)c1ccc(OC)c(Nc2ncc(-c3cccc(-c4ccccc4F)c3)o2)c1 | -0.11% | 1.37% | -3.8% | 0.06% | -0.23% | 1.08% | 1.04% | 1.41% | 0.75% | -0.41%
23 | Cc1ccc(C(=O)NC(C)C)cc1-c1ccc(C(=O)NCC2CC2)cc1 | -2.3% | -3.07% | -1.07% | -1.44% | -1.8% | 0.42% | 9.15% | 0.27% | 0.65% | 0.19%
24 | COc1ccc(C2=C(N3CCc4ccccc43)C(=O)NC2=O)cc1 | 4.07% | 2.43% | 0.92% | 2.76% | 1.74% | 4.85% | 5.21% | 3.48% | 5.45% | 3.65%
25 | CCS(=O)(=O)c1ccc(OC)c(Nc2ncc(-c3ccccc3Cl)o2)c1 | 4.97% | -0.26% | 5.11% | 0.24% | -0.21% | 2.9% | 3.29% | 0.31% | 0.38% | 1.45%
26 | CNC(=O)c1cncc(/C=C/c2c(C)cccc2C)c1 | 0.45% | -0.24% | -2.53% | 0.41% | -0.68% | 0.6% | 0.25% | 0.88% | 0.89% | 0.44%
27 | O=C(Nc1n[nH]c2cc(-c3cc(F)ccc3F)ccc12)C1CC1 | -0.43% | 1.87% | 0.55% | 1.65% | 1.03% | 3.84% | 3.99% | 2.47% | 5.89% | 2.76%
28 | O=C1NC(=O)C(c2cccc(Cl)c2)=C1Nc1ccc(Cl)c(C(=O)O)c1 | 3.41% | 0.79% | -4.18% | 1.73% | 1.21% | 2.96% | 3.57% | 2.35% | 3.49% | 3.32%
29 | Fc1ccc(-c2c(-c3ccncc3)nc3n2CCS3)cc1 | -1.77% | -5.23% | -4.37% | 0.4% | 0.36% | 1.43% | 1.3% | 2.07% | 3.24% | 1.44%
30 | Nc1nccc(-c2c(-c3ccc(F)cc3)ncn2C2CCC(O)CC2)n1 (stereo not given) | -0.38% | -1.66% | 5.59% | -1.26% | -1.57% | 30% | 36.4% | -0.13% | 0.51% | -1.63%
31 | O=C1Nc2ccccc2/C1=C/Nc1ccc(-n2cncn2)cc1 | 7.29% | 1.71% | -2.02% | 2.96% | 2.54% | 3.98% | 3.15% | 5.86% | 25.4% | 3.28%
32 | O=C(NCC1CC1)c1ccc(-c2cccc(C(=O)NC3CC3)c2)cc1 | 3.86% | 1.31% | -0.41% | 0.95% | 1.17% | 2% | 3.94% | 2.23% | 1.62% | 4.12%
33 | CCC(=O)Nc1ccc(C)c(-c2ccc(C(=O)NCC3CC3)cc2)c1 | -3.18% | -0.58% | 0.48% | 0.77% | 1.21% | 6.24% | 20.1% | 0.75% | 1.92% | -0.99%
34 | O=C(Nc1n[nH]c2nc(-c3ccc(O)cc3)c(Br)cc12)C1CC1 | 3.27% | 0.9% | 3.55% | 2.43% | 2.69% | 4.49% | 5.6% | 3.94% | 9.58% | 3.96%
